The results in this text go back to the supplement of paper PMC10338343.

The subject of assay [1] is MILI (PIWIL2) piRISC loaded with L1MC piRNA (26 nt). Kind of assay: pre-steady-state target cleavage rate (min^-1); guide: L1MC piRNA 5'p-UAACUAAAUACUAUGCAAGCUGUAGG; higher = faster piRNA-guided slicing of the target. The method, boiled down: (§1)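 In Cleave-'n-Seq, a transcribed, DNA-blocked target RNA library (0.1 nM) was combined with 1 nM active affinity-purified piRISC bearing one synthetic guide, with or without 500 nM GTSF1 partner protein. Reactions ran in HEPES–potassium acetate buffer at 33 °C for 0–8 or 0–960 min. Uncleaved targets were sequenced and normalised to depth and to weakly complementary targets, three trials were pooled, and k3 was capped at 0.0001 min^-1. The pre-steady-state cleavage rate was obtained by fitting a burst-and-steady-state model.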

Assay [2] concerns EfPiwi piRISC loaded with L1MC piRNA (26 nt). Kind of assay: pre-steady-state target cleavage rate (min^-1); auxiliary factor: 500 nM Ephydatia muelleri Gtsf1; guide: L1MC piRNA 5'p-UAACUAAAUACUAUGCAAGCUGUAGG; MIWI and MILI are mouse PIWI proteins and EfPiwi is from a freshwater sponge; tags in brackets are library labels; higher = faster piRNA-guided slicing of the target. The method, boiled down: as §1
Where [3] appears, read: auxiliary factor: 500 nM mouse GTSF1.
Setting [4] is: auxiliary factor: none (no GTSF1).

± gives the standard deviation.

As to UCCUGGAUGUCGUUACAUAGUAUUUAGUUA, the “pre-steady-state target cleavage rate” value in assay [1] (setting [3]) was found to be 0.105 ± 0.011; in assay [1] (setting [4]) it was 0.00442 ± 0.0022.

Consider UCCUGGAUCAGCUUGCAUAGUCAUUUAGUUA, for which the “pre-steady-state target cleavage rate” value in assay [1] (setting [3]) worked out at 0.0161 ± 0.0075; in assay [1] (setting [4]), 0.00581 ± 0.0023.

UCCUGGAUGUCGUUGCAUAGUAUUUAAGUUA: the “pre-steady-state target cleavage rate” value in assay [1] (setting [3]) turned out to be 0.191 ± 0.032; in assay [1] (setting [4]) it was 0.00676 ± 0.0028.

Regarding UCCUGCUACAGCUUGCAAUCUAUUUAGUUA, the figures for the “pre-steady-state target cleavage rate” value in assay [1] (setting [3]) and in assay [1] (setting [4]) were 0.0303 ± 0.0068 and 0.00243 ± 0.0019, respectively.

For UCCUGGAUGAGCUUGGAUAGUAUUUAGUAA, the “pre-steady-state target cleavage rate” value was determined as 0.178 ± 0.027 in assay [1] (setting [3]) and 0.00491 ± 0.0023 in assay [1] (setting [4]).

With UCCUGGUACAGCUUGCUUACUAUUUAGUUA, the “pre-steady-state target cleavage rate” value in assay [1] (setting [3]) stood at 0.0679 ± 0.012; in assay [1] (setting [4]), 0.00375 ± 0.0027; in assay [2], 0.00704 ± 0.0031.

As for UCCUGGAAGAGCAUGCAUAGUAUUUAGUUA, the “pre-steady-state target cleavage rate” value in assay [1] (setting [3]) worked out at 0.196 ± 0.015; in assay [1] (setting [4]), 0.00911 ± 0.0029.

With UCCUGGAUGUCCUUGCAAAGUUUUUAGUUA, the “pre-steady-state target cleavage rate” value worked out at 0.0117 ± 0.0048 in assay [1] (setting [3]) and 0.00553 ± 0.0019 in assay [1] (setting [4]).

Regarding UCCUGGAUGUCGAUGCAUGGUAUUUAGUUA, the “pre-steady-state target cleavage rate” value in assay [1] (setting [3]) worked out at 0.0229 ± 0.0078; in assay [1] (setting [4]), 0.00372 ± 0.0028.

For UCCUGGAUGUCGAAGCAUAGUAUCUAGUUA, the “pre-steady-state target cleavage rate” value came out at 0.0263 ± 0.0077 in assay [1] (setting [3]) and 0.00418 ± 0.0019 in assay [1] (setting [4]).

For the sequence “UCCUGGAUGUGCUUGCAUAGUAUUUAGUUU [g2:g20:cont:t1U]”, the “pre-steady-state target cleavage rate” value worked out at 0.158 ± 0.016 in assay [1] (setting [3]), 0.0103 ± 0.0037 in assay [1] (setting [4]) and 0.052 ± 0.017 in assay [2].

For the sequence UCCUGGAUGUCGAUGCGUAGUAUUUAGUUA, the “pre-steady-state target cleavage rate” value in assay [1] (setting [3]) stood at 0.0121 ± 0.0036; in assay [1] (setting [4]) it was 0.00501 ± 0.0024.

In the case of UCCUGGAUGUCCAAGCAUAGUAUUUAGUAA, the “pre-steady-state target cleavage rate” value was found to be 0.0187 ± 0.0069 in assay [1] (setting [3]) and 0.00309 ± 0.0027 in assay [1] (setting [4]).

On to UCCUCCUACAGCUUGCUAAGUAUUUAGUUA, for which the “pre-steady-state target cleavage rate” value in assay [1] (setting [3]) was found to be 0.17 ± 0.012; in assay [1] (setting [4]) it was 0.00586 ± 0.0019; in assay [2] it was 0.00593 ± 0.0039.

Consider UCCUGGAUCAGGUUGCAUAGUAUAUAGUUA, for which the “pre-steady-state target cleavage rate” value in assay [1] (setting [3]) is 0.197 ± 0.017; in assay [1] (setting [4]), 0.00574 ± 0.0022; in assay [2], 0.00644 ± 0.0033.

On to UCCUGCUACAGCUUGCAUAGUACUUAGUUA, for which the “pre-steady-state target cleavage rate” value in assay [1] (setting [3]) amounted to 0.233 ± 0.026; in assay [1] (setting [4]), 0.00719 ± 0.0026; in assay [2], 0.00608 ± 0.0018.

In the case of UCCUGGAUGUCCUUGCACAGUAUUUAGUUA, the “pre-steady-state target cleavage rate” value in assay [1] (setting [3]) was found to be 0.145 ± 0.028; in assay [1] (setting [4]), 0.00389 ± 0.0023; in assay [2] it was 0.00454 ± 0.0024.

As for UCCUGGAAACAGCUUGCAUAGUAUUUAGUUA, the “pre-steady-state target cleavage rate” value in assay [1] (setting [3]) is 0.347 ± 0.019; in assay [1] (setting [4]), 0.0105 ± 0.0038; in assay [2], 0.164 ± 0.034.

Turning to “UCCUGGAUGUCCUUGCAUAGUAUUUAGUUU [g2:g19:cont:t1U]”, the “pre-steady-state target cleavage rate” value in assay [1] (setting [3]) was found to be 0.17 ± 0.022; in assay [1] (setting [4]), 0.0113 ± 0.0024; in assay [2], 0.00601 ± 0.0034.

As to UCCUGGAACUGCUAGCAUAGUAUUUAGUUA, the “pre-steady-state target cleavage rate” value in assay [1] (setting [3]) was found to be 0.215 ± 0.015; in assay [1] (setting [4]), 0.00611 ± 0.0019; in assay [2], 0.0171 ± 0.0058.

In the case of UCCUCCAACUGCUUGCAUAGUAUUUAGUUA, the “pre-steady-state target cleavage rate” value stood at 0.256 ± 0.017 in assay [1] (setting [3]), 0.00659 ± 0.0019 in assay [1] (setting [4]) and 0.0183 ± 0.0064 in assay [2].

On to UCCUCCUACACCUUGCAUAGUAAUUAGUUA, for which the results for the “pre-steady-state target cleavage rate” value in assay [1] (setting [3]), in assay [1] (setting [4]) and in assay [2] were 0.196 ± 0.031, 0.00304 ± 0.0027 and 0.0071 ± 0.0031, respectively.

On to UCCUGGUAUAGCUUGCAUAGUAUUUAGUUA, for which the “pre-steady-state target cleavage rate” value in assay [1] (setting [3]) is 0.252 ± 0.022; in assay [1] (setting [4]), 0.011 ± 0.0024; in assay [2] it was 0.0287 ± 0.0075.

In the case of UCCUGCUAGAGCUUGCAUAGUAUUUAGUUA, the “pre-steady-state target cleavage rate” value in assay [1] (setting [3]) amounted to 0.198 ± 0.017; in assay [1] (setting [4]) it was 0.00605 ± 0.0021; in assay [2], 0.00838 ± 0.0023.

For UCCUGGAUGAGCUAGCAUAGUAUUUAGUAA, the “pre-steady-state target cleavage rate” value in assay [1] (setting [3]) was determined as 0.168 ± 0.021; in assay [1] (setting [4]) it was 0.00735 ± 0.0023; in assay [2] it was 0.00419 ± 0.0024.

For UCCUGCAACAGCUUGCAAAGUAUUUAGUUA, the entries for the “pre-steady-state target cleavage rate” value in assay [1] (setting [3]), in assay [1] (setting [4]) and in assay [2] were 0.166 ± 0.012, 0.00683 ± 0.0024 and 0.022 ± 0.0052, respectively.
